This is an account of results in the supplement of paper PMC11628255, “Interference of metal ions on the bioluminescent signal of firefly, Renilla, and NanoLuc luciferases in high-throughput screening assays” (Frontiers in Chemistry, 2024).

Structures are written as SMILES. ± gives the standard deviation of the averaged measurements.

This experiment relates to Renilla luciferase (RLuc). Briefly: residual bioluminescent signal relative to negative control without GSH; higher = less interference (more residual luciferase signal). The following applies: screening conditions buffer. As to the method:
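Selected metal salts at 3-4 concentrations tested on purified FLuc, NLuc or RLuc in screening buffer with 0, 0.2 or 2 mM glutathione added; 10 min enzyme pre-incubation at RT, luminescence 10 min after substrate. Signal normalised to negative control without GSH (% N_VALUE); triplicate wells.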

The mark [1] stands for this setting: metal salt concentration 0.2 mM, glutathione 0 mM.
[2] abbreviates: metal salt concentration 0.2 mM, glutathione 0.2 mM.
Setting [3] is: metal salt concentration 0.2 mM, glutathione 2 mM.
[4] abbreviates: metal salt concentration 1 mM, glutathione 0 mM.
The mark [5] stands for this setting: metal salt concentration 1 mM, glutathione 0.2 mM.
Where [6] appears, read: metal salt concentration 1 mM, glutathione 2 mM.

As for `O=[N+]([O-])[O-].[Ag+]` [silver nitrate], the residual bioluminescent signal runs as follows: (metal salt concentration 0.002 mM, glutathione 0 mM) 116 ± 9.8%; (metal salt concentration 0.002 mM, glutathione 0.2 mM) 109 ± 15%; (metal salt concentration 0.002 mM, glutathione 2 mM) 165 ± 28%; (metal salt concentration 0.0684 mM, glutathione 0 mM) 49.2 ± 15%; (metal salt concentration 0.0684 mM, glutathione 0.2 mM) 115 ± 7.6%; (metal salt concentration 0.0684 mM, glutathione 2 mM) 160 ± 13%. In addition, the residual bioluminescent signal reads like this: under setting [1], 5.26 ± 2.6%; under setting [2], 119 ± 16%; under setting [3], 174 ± 13%; under setting [4], 2.52 ± 2%; under setting [5], 102 ± 13%; under setting [6], 171 ± 12%.
For `O=[N+]([O-])[O-].O=[N+]([O-])[O-].[Cu+2]` [copper(II) nitrate], the residual bioluminescent signal (metal salt concentration 0.1 mM, glutathione 0 mM) came to 90.5 ± 7.6%; the residual bioluminescent signal (metal salt concentration 0.1 mM, glutathione 0.2 mM) stood at 101 ± 3.8%; the residual bioluminescent signal (metal salt concentration 0.1 mM, glutathione 2 mM) came out at 115 ± 12%; the residual bioluminescent signal (metal salt concentration 0.132 mM, glutathione 0 mM) stood at 79.1 ± 10%; the residual bioluminescent signal (metal salt concentration 0.132 mM, glutathione 0.2 mM) came to 88.3 ± 16%; the residual bioluminescent signal (metal salt concentration 0.132 mM, glutathione 2 mM) worked out at 135 ± 20%. Moreover, the residual bioluminescent signal under setting [1] was determined as 107 ± 14%; the residual bioluminescent signal under setting [2] was determined as 98.8 ± 24%; the residual bioluminescent signal under setting [3] was determined as 120 ± 19%; the residual bioluminescent signal under setting [4] was determined as 2.29 ± 2.2%; the residual bioluminescent signal under setting [5] is 27.7 ± 5.2%; the residual bioluminescent signal under setting [6] came to 122 ± 20%.
On to `O=[N+]([O-])[O-].O=[N+]([O-])[O-].[Zn+2]` [zinc nitrate], for which the residual bioluminescent signal runs as follows: under setting [4], 112 ± 18%; under setting [5], 116 ± 25%; under setting [6], 158 ± 11%; (metal salt concentration 2.5 mM, glutathione 0 mM) 104 ± 9.8%; (metal salt concentration 2.5 mM, glutathione 0.2 mM) 110 ± 13%; (metal salt concentration 2.5 mM, glutathione 2 mM) 110 ± 6.2%. Also, the residual bioluminescent signal is, setting by setting: (metal salt concentration 4.13 mM, glutathione 0 mM) 89.4 ± 5%; (metal salt concentration 4.13 mM, glutathione 0.2 mM) 96.3 ± 13%; (metal salt concentration 4.13 mM, glutathione 2 mM) 46.9 ± 19%; (metal salt concentration 10 mM, glutathione 0 mM) 2.06 ± 0.69%; (metal salt concentration 10 mM, glutathione 0.2 mM) 4.57 ± 0.79%; (metal salt concentration 10 mM, glutathione 2 mM) 2.74 ± 2.1%.
